From PubChem
Shown is part of a subset that was picked to be rich in hits.
HIV RNase H inh-1: blocks HIV-1 RNase H cleavage of RNA/DNA duplex; RT-RNase H RNA/DNA duplex cleavage, fluorescence; inhibition, % at 10 µM; 65,000 compounds, 1.9% hits; AID 565; in the data active means inhibition above about 50%
HIV RNase H inh-2: confirmation of HIV-1 reverse transcriptase RNase H inhibitors | shares compounds with HIV RNase H inh-1 | Recombinant RT RNase H, fluorescent RNA/DNA duplex cleavage | inhibition, % at 10 µM | 1,000 compounds, 39% hits | AID 651; in the data active means inhibition above about 48%; inconclusive means no clear call, values can overlap the other calls
Hits are given with their value; i = inactive; ? = inconclusive.

SMILES	HIV RNase H inh-1	others
CCC1Oc2ccc(C)cc2N(CC(=O)N(Cc2ccc3c(c2)OCO3)CC2CCCO2)C1=O (configuration not stated)	i
CC(C)(C)SCCNC(=O)c1ccc(NS(C)(=O)=O)cc1	i
CCCCC(=O)NC1=NC(=O)C(C)(C)S1	i
C=CCn1c(Cc2csc(N)n2)nnc1SCc1ccc(C(=O)OC)cc1	i
Cn1c(=O)[nH]c(=O)c2c1nc(N1CCCCC1)n2CCSc1ncccn1	i
Cc1ccc(C2c3c(oc4ccccc4c3=O)C(=O)N2c2nnc(C)s2)o1 (configuration not stated)	i
COc1ccc(-c2csc(Cc3nnc(N4CCOCC4)n3-c3ccccc3)n2)cc1	i
C=CCn1sc(N)c(C(=O)OCC)c1=S	i
Cc1ccccc1Cn1ccc(NC(=O)c2cc3nc(-c4ccco4)cc(C(F)(F)F)n3n2)n1	i
N#Cc1c2c(c(-c3ccco3)[nH]c1=O)CCCC2	i
c1coc(-c2nnc3sc(-c4cccs4)nn23)c1	i
ON1C2CCCCC2N(O)C1c1c(F)c(F)c(F)c(F)c1F (configuration not stated)	i
O=C(NCC(=O)N(CC1CCCO1)C(C(=O)NC1CCCC1)c1ccc(F)cc1)c1ccco1 (configuration not stated)	i
O=C(CSc1nnc(CNc2ccc(Cl)cc2)o1)Nc1nc2c(s1)CCCC2	i
c1ccc(-c2csc(-n3cnnn3)n2)cc1	i
CCOC(=O)c1c(C)[nH]c(C)c1C(=O)CSc1nnnn1-c1ccccc1	i
CCCc1cc(C(=O)Nc2sc3c(c2C#N)CCC3)no1	60.6	HIV RNase H inh-2=70.3
COCCNC(=O)c1ccc(C(=O)NCCOC)s1	i
CCOC(=O)c1c(NC(=O)c2cccs2)sc2c1CCCC2	i
Cn1c2ccccc2c2cnn(CC(=O)N3CCN(c4ncccn4)CC3)c(=O)c21	i
CCn1c(SCC(=O)c2ccc(O)c(O)c2)nnc1-c1ccccc1OC	81.3	HIV RNase H inh-2=62.1
CC(C)(C)c1ccc(-c2nnc(SCC(=O)O)n2N)cc1	i
COc1ccc(CC2C(=O)N(C)C(=O)N(C)C2=O)c(OC)c1	i
COc1ccccc1OCCn1c(C(C)O)nc2ccccc21 (configuration not stated)	64.9	HIV RNase H inh-2=i
C=CCn1c(SCC(=O)c2ccc(O)c(O)c2)nnc1-c1ccccc1OC	84.6	HIV RNase H inh-2=62.2
SMILES	HIV RNase H inh-1	others
CCc1nc(N)c(C#N)c(-c2ccccc2OC)c1C	i
Cc1ccc2cc(C#N)c(NCc3ccco3)nc2c1	i
O=C(/N=C1\NC(=O)C(F)(C(F)(F)F)S1)NC1CCCCC1 (configuration not stated)	87	HIV RNase H inh-2=i
CC(=O)NCc1ccc(C(=O)CSc2nnc(-c3ccncc3)n2Cc2ccccc2)o1	i
CCOC(=O)c1c(-c2ccc(C)s2)csc1NC(=O)c1ccco1	i
CCOC(=O)c1nnn(-c2nonc2N)c1CN(C)Cc1ccccc1	i
CCOC(=O)c1ccc(N2C(=O)CC(NC3CCN(C(=O)c4cccc(Cl)c4)CC3)C2=O)cc1 (configuration not stated)	i
O=C(Nc1ccc(N2CCCC2=O)cc1)c1cccc(F)c1	i
CC1CCc2cc(F)ccc2N1C(=O)CN1C(=O)c2ccccc2C1=O (configuration not stated)	i
CCN(CC)S(=O)(=O)c1cccc(-c2nnc(SCc3nnc(-c4cccs4)o3)n2N)c1	i
CCCCn1c(C(C)O)nc2ccccc21 (configuration not stated)	i
CN(C(=O)CSc1nc2ccccc2n1CCc1ccccc1)C1CCS(=O)(=O)C1 (configuration not stated)	86	HIV RNase H inh-2=i
CC(C)OC(=O)CSc1nnc(-c2ccc(C(C)(C)C)cc2)n1N	82.4	HIV RNase H inh-2=63.4
N#Cc1c(-c2cccnc2)c2c([nH]c1=S)CCCC2	89.7	HIV RNase H inh-2=68.8
CC1CC(C)(C)NC(=S)S1 (configuration not stated)	78.5	HIV RNase H inh-2=51.9
CCCc1nnc(NC(=O)C(C)N2C(=O)C3C4C=CC(C4)C3C2=O)s1 (configuration not stated)	i
O=C(Nc1cnn(Cc2ccc(F)cc2)c1)c1cc2nc(-c3ccco3)cc(C(F)(F)F)n2n1	58.6	HIV RNase H inh-2=i
CCC(CO)NC(=O)c1cccc(S(=O)(=O)N2c3ccccc3CC2C)c1 (configuration not stated)	i
CC(=O)Nc1cc(S(=O)(=O)C(F)(F)F)ccc1Cl	i
